Data published in PubChem BioAssay.
Records with an inconclusive call do not appear. Activity calls are given as the source filed them.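 Rule for the calls, unless noted: active = RAM network inhibition above 8.4% in each of two replicates, 3 SD over the compound average; inconclusive = above 8.4% inhibition in only one replicate; inactive = 8.4% inhibition or less in each replicate.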

Experiments:
[1] = OD615 S. cerevisiae growth inhibition, permissive medium, pilot counter-assay, permissive growth control for S. cerevisiae lifespan shortening project (AID 705;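 active = growth inhibition above 25% in both replicates, a cutoff set 3 SD above the mean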); details: OD615, 24 h, at 10 µM, stronger effect = higher value
[2] = viability gain of MRP-1-high H69AR cells under doxorubicin, pilot screen, MRP-1 activator project, CellTiter-Glo, duplicate (AID 807;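 active = viability increase at or above a cutoff of the median across tested compounds plus 3 SD, cut at about 8.5% in these data, passing the limit was not always enough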;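 note: compound pretreatment 18-22 h then 72 h combined with doxorubicin; 0% = doxorubicin alone and 100% = vehicle without doxorubicin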); details: H69AR viability with doxorubicin, CellTiter-Glo luminescence; at 10 µM; stronger effect = higher value
[3] = growth suppression of beta-catenin knockout HCT116, pilot screen, human colon tumor cells (AID 823;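 active = cell viability at or below a set limit in both duplicate runs, the limit being the all-compound median minus 4 SD, cut at about 23% in these data, passing the limit was not always enough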;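 note: 0% = wells killed by 20 µM Hyamine and 100% = untreated DMSO cell wells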); details: CellTiter-Glo, 60 h, at 10 µM, stronger effect = lower value
[4] = growth suppression of PTEN-deleted HCT116, pilot screen, cell-based, HCT116 clonal line, CellTiter-Glo (AID 824;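 active = viability at or below 27.92% in each of two runs, the all-compound median minus 4 SD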;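 note: 0% = 20 µM Hyamine control and 100% = vehicle cell control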); details: 60 h, at 10 µM, stronger effect = lower value
[5] = inhibitors of the yeast RAM network, pilot screen, dse1pr::URA3 reporter, 5-FOA selection (AID 869;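 active = inhibition over a set limit, the all-compound mean plus 3 SD, in both replicate runs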;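 note: 0% = DMSO wells with no growth and 100% = 10 µM 1-NA-PP1 with full growth; RAM network block rescues cells from 5-FOA so hits raise OD615 growth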); details: S. cerevisiae dse1pr::URA3 5-FOA growth, OD615, 2 d; at 10 µM; stronger effect = higher value; strain carries analog-sensitive mutant Cbk1 kinase
[6] = RAM signaling pathway blockade in yeast – S. cerevisiae, Pdr1DBD-CYC8 efflux-inhibited sensitized strain, primary screen (AID 1298);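 note: 0% = DMSO untreated cells without growth and 100% = 10 µM 1-NA-PP1 full growth; higher means more yeast growth rescued from 5-FOA killing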; details: S. cerevisiae cbk1-as DSE1-URA3 strain, 5-FOA growth OD615, 2 d; at 50 µM; stronger effect = higher value
[7] = Restrictive medium S. cerevisiae growth inhibition, OD615, pilot screen of yeast lifespan reduction project, restrictive growth control (AID 706;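 active = growth inhibition above a set limit, 3 SD over mean compound inhibition, in both replicates, cut at about 43% in these data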;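 note: modified DeaD lifespan yeast strain shifted to restrictive glucose medium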); details: OD615, 48 h, at 10 µM, stronger effect = higher value
[8] = reducers of endogenous Her2 protein level, primary screen, SKBR3 breast tumor cells, AlphaScreen, ATP viability (AID 461;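 active = Her2 level under about 52% in both replicate screens, with viability over 70% of control, limit read from the data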;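 for Her2 level: lower value means less Her2 protein in the cells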;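 for viability: percent of carrier control wells set as 100% viability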); details: 18-24 h, measured here: SKBR3 viability, ATP luminescence, at 10 µM
[9] = molecular target: Receptor tyrosine-protein kinase erbB-2 (Homo sapiens) (UniProt P04626); test: as above; details: 18-24 h, at 10 µM, stronger effect = lower value
Chain of Receptor tyrosine-protein kinase erbB-2 (Homo sapiens) (P04626 whole entry, looked up): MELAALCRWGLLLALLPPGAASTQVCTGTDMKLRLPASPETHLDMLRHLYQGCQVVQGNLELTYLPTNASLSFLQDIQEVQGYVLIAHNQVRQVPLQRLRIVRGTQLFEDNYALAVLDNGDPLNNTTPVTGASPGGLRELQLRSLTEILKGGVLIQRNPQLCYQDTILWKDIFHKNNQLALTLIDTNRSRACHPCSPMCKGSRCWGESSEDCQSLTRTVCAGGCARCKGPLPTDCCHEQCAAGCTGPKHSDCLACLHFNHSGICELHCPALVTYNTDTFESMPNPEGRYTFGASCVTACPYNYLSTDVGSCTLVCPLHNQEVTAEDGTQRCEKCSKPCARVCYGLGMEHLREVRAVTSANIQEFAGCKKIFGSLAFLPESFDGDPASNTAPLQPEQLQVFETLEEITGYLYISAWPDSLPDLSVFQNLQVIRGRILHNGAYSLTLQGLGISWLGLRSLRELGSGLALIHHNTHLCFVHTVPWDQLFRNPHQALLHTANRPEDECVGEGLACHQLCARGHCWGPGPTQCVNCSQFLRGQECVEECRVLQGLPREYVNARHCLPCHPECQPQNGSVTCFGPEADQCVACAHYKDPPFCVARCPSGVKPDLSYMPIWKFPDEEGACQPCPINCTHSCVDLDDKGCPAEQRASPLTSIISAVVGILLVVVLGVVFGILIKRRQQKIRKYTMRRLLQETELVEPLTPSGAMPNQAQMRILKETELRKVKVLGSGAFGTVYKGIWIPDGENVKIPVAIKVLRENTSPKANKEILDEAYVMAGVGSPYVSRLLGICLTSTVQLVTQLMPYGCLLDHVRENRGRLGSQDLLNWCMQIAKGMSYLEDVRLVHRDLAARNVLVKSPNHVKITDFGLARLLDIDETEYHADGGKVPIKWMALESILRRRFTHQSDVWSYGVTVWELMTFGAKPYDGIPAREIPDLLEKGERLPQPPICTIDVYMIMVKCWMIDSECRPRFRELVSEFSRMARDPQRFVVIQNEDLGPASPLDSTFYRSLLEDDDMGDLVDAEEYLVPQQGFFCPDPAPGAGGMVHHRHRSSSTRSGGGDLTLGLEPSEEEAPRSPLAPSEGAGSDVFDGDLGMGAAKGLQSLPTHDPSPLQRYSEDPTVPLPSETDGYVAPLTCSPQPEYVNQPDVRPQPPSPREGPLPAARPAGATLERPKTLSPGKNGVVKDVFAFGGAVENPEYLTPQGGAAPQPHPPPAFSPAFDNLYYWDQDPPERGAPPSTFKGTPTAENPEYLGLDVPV

[10] = SK-BR-3 cell growth inhibitors, pilot screen, 24 h, human (AID 572;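 active = viability at or below 10% of carrier control in both of two separate runs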;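 note: compound exposure lasted between 18 and 24 h rather than exactly 24 h; 100% = carrier-treated control wells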); details: SK-BR-3 viability, CellTiter-Glo luminescence, at 10 µM, stronger effect = lower value
[11] = HUVEC growth inhibition – cell-based, human, primary screen (AID 575;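 active = viability at or below 30% in both replicate assays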;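 note: 100% = median of untreated cell wells with 0.1% DMSO on each plate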); details: HUVEC proliferation, CellTiter-Glo luminescence, 72 h; at 10 µM; stronger effect = lower value
[12] = growth inhibitors of H69AR lung tumor, primary screen, human, duplicate replicates (AID 580;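 active = viability at or under a set limit in both replicates, limit being median viability minus 3 SD, cut at about 48% in these data, passing the limit was not always enough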;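 note: 100% = mean luminescence of untreated wells and 0% = no signal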); details: H69AR lung tumor cells viability, ATP luminescence, 72 h; at 10 µM; stronger effect = lower value
[13] = reversal of MRP1-mediated doxorubicin resistance, pilot screen, H69AR cells, doxorubicin co-treatment (AID 601;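 active = viability loss from added drug above about 55%, and viability with drug at most 40%, in both replicates, limit read from the data, passing the limit was not always enough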); details: CellTiter-Glo, 72 h, at 10 µM; for differential viability (reversal): stronger effect = higher value
[14] = H69AR cells + 2 uM doxorubicin, measured here: viability with 2 uM doxorubicin, stronger effect = lower value
[15] = H69AR cells, compound alone cytotoxicity

O=c1c2ccccc2[nH]c(=S)n1Cc1cccnc1
inactive: growth inhibition [1] 6.04% | viability increase [2] -0.83% | viability [3] 103% | viability [4] 92.5% | inhibition [5] -0.605% | RAM network inhibition [6] 1.73%

Cn1c(CNc2ccccc2O)nc2ccccc21
inactive: growth inhibition [1] -5.35% | viability increase [2] -6.1% | viability [3] 68.8% | viability [4] 64% | inhibition [5] 0.42% | RAM network inhibition [6] -1.31%

COc1ccc(OC)c(C2CC(=O)N3CN(c4ccc(C)c(Cl)c4)CSC3=C2C#N)c1 (stereo not drawn)
inactive: growth inhibition [1] -0.805% | viability increase [2] -3.72% | viability [3] 90.6% | viability [4] 94.4% | inhibition [5] 2.44% | RAM network inhibition [6] 7.86%

COc1ccc(OCC(=O)Nc2cc(OC)cc(OC)c2)cc1
inactive: growth inhibition [7] 7.43% | viability increase [2] -3.71% | viability [3] 88.7% | viability [4] 93.9% | inhibition [5] -0.89% | RAM network inhibition [6] -2.47%

O=C(CSc1nnc(Cn2c(=O)sc3ccccc32)n1CCc1ccccc1)N1CCCC1
inactive: growth inhibition [1] 2.63% | viability increase [2] -3.62% | viability [3] 97.9% | viability [4] 94.9% | inhibition [5] 2.82% | RAM network inhibition [6] 7.13%

Cc1csc(NC(=O)CSc2nnc(Cc3cccn3C)n2CCc2ccccc2)n1
inactive: growth inhibition [1] 11% | viability increase [2] -3.58% | viability [3] 87.1% | viability [4] 82.6% | inhibition [5] 0.505% | RAM network inhibition [6] 9.43%

Fc1ccc(-c2nnc3ccc(N4CCc5ccccc5C4)nn23)cc1
inactive: growth inhibition [1] 14.2% | viability increase [2] -7.99% | inhibition [5] 2.02% | RAM network inhibition [6] 3.14%
active: viability [3] 2.21% | viability [4] 1.42%

c1cncc(-c2nnc(SCc3cccc4ccccc34)o2)c1
inactive: growth inhibition [1] -6.93% | viability increase [2] -0.01% | viability [3] 103% | viability [4] 91% | inhibition [5] 1.16% | RAM network inhibition [6] 0.49%

COc1ccc(OC)c(C2CC(=O)N3CN(c4cccc(Cl)c4)CSC3=C2C#N)c1 (stereo not drawn)
inactive: growth inhibition [1] 1.31% | viability increase [2] -2.23% | viability [3] 100% | viability [4] 95.4% | inhibition [5] 2.46% | RAM network inhibition [6] 8.89%

Oc1c(CN2CCc3ccccc3C2)cc(Cl)c2cccnc12
active: viability [3] 1.27% | viability [4] 0.66%
inactive: growth inhibition [1] 5.68% | viability increase [2] -9.01% | inhibition [5] -1.5% | RAM network inhibition [6] -2.41%

CCOC(=O)CNC(=O)CSc1nnc(-c2ccco2)n1Cc1ccco1
inactive: growth inhibition [1] 6.66% | viability increase [2] -2.83% | viability [3] 97.2% | viability [4] 98.2% | inhibition [5] 0.765% | RAM network inhibition [6] 3.76%

CCC1(C)Cc2nc3sc(C(=O)O)c(N)c3cc2CO1 (stereo not drawn)
inactive: growth inhibition [1] -4.39% | viability increase [2] -3.61% | viability [3] 94.2% | inhibition [5] 1.71% | RAM network inhibition [6] 6.29%

O=C(Nc1nc2c(s1)CCCC2)c1ccc2ncsc2c1
inactive: growth inhibition [1] 14.5% | viability increase [2] -2.76% | viability [3] 68.4% | viability [4] 76.7% | inhibition [5] -0.135% | RAM network inhibition [6] 0.27%

S=C(Nc1ccccn1)c1ccccn1
active: viability [3] 2.08% | viability [4] 0.72%
inactive: growth inhibition [1] 7.06% | viability increase [2] -8.21% | inhibition [5] 1.43% | RAM network inhibition [6] 3.64%

Clc1ccccc1CSc1nnc(-c2ccccn2)n1Cc1ccco1
inactive: growth inhibition [1] -5.1% | viability increase [2] -5.33% | viability [3] 74.8% | viability [4] 79% | inhibition [5] 1.92% | RAM network inhibition [6] 2.52%

CCC(C)N1CC23C=CC(O2)C(C(=O)OC)C3C1=O (stereo not drawn)
inactive: growth inhibition [1] 0.035% | viability increase [2] 1.12% | viability [3] 109% | viability [4] 106% | inhibition [5] 0.115% | RAM network inhibition [6] 1.34%

CCc1ccc(Cn2nnc(C(=O)NCc3ccccc3OC)c2N)cc1
inactive: growth inhibition [7] 5.92% | viability increase [2] -2.2% | viability [3] 95% | viability [4] 92% | inhibition [5] 1.81% | RAM network inhibition [6] 4.95%

CC(=O)NC1(NC(C)=O)CCN(C)C(c2ccccc2)C1C (stereo not drawn)
inactive: growth inhibition [7] -6.19% | viability increase [2] -2% | viability [3] 98.2% | viability [4] 100% | inhibition [5] 1.46% | RAM network inhibition [6] 1.13%

COc1ccccc1N1CCN(C(CNC(=O)c2ccco2)c2cccnc2)CC1 (stereo not drawn)
inactive: viability increase [2] -2.37% | viability [3] 85% | viability [4] 77% | inhibition [5] 2.23% | RAM network inhibition [6] -0.32%

N[C@@H](Cc1cc(I)c(Oc2ccc(O)c(I)c2)c(I)c1)C(=O)O
inactive: Her2 level [9] 87% | viability [10] 100% | viability [11] 86.9% | viability [12] 97.6% | differential viability (reversal) ([13]; H69AR cells + 2 uM doxorubicin) 6.87%
97.6%: viability [13, 15]
90.8%: viability [13, 14]
100%: viability [8]

Cc1cccc(C)c1NC(=O)C1CCCCN1C (stereo not drawn)
108%: viability [8]
inactive: Her2 level [9] 101% | viability [10] 108% | viability [11] 104% | viability [12] 99.7% | differential viability (reversal) ([13]; H69AR cells + 2 uM doxorubicin) 12%
99.7%: viability [13, 15]
87.7%: viability [13, 14]
